According to PubChem BioAssay AID1159580 (chemical genetic matrix, 2015):
Where “and” joins values, the source holds several entries; their conditions need not be identical. Equal entries are not always repeated. The whole screen tested about 5,500 compounds, of which about 2,000 (36%) were called active. Another 18% or so got no clear call; they are omitted. Rule as the data show it: active = normalized growth mostly below about 0.91 (no sharp cut-off); inconclusive = no clear call, values can overlap the other calls; inactive = mostly above about 0.92. The list shows a part of the results.

Experiment: chemical genetic growth profiling, strain panel (AID 1159580);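 also: tested at 20 µM; growth read once vehicle control cultures reached saturation at 30 °C; 1 = growth at the plate median or of vehicle wells; lower values mean less growth of the strain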
Conditions: growth OD

Measured: normalized growth

CC(C(=O)O)c1cccc(C(=O)c2ccccc2)c1 (stereo not drawn)
inactive: S. cerevisiae deletion strains, locus YJR075W, strain HOC1, hits give low values 1 and 1.06 | S. cerevisiae deletion strains, locus YKL009W, strain mrt4, hits give low values 0.982 | S. cerevisiae deletion strains, locus YKL068W, hits give low values 0.971 | S. cerevisiae deletion strains, locus YKL085W, strain MDH1 (second series), hits give low values 0.968 | S. cerevisiae deletion strains, locus YKL085W, strain MDH1, hits give low values 0.968 | S. cerevisiae deletion strains, locus YKL160W, strain elf1, hits give low values 0.978 | S. cerevisiae deletion strains, locus YKL190W, strain CNB1, hits give low values 0.994 | S. cerevisiae deletion strains, locus YKR001C, strain vps1, hits give low values 0.992 | S. cerevisiae deletion strains, locus YKR026C, strain gcn3, hits give low values 0.984 | S. cerevisiae deletion strains, locus YKR091W, strain srl3, hits give low values 0.989 | S. cerevisiae deletion strains, locus YLL001W, strain dnm1, hits give low values 0.984 | S. cerevisiae deletion strains, locus YLL026W, hits give low values 0.982 | S. cerevisiae deletion strains, locus YLL041C, strain sdh2, hits give low values 1.01 | S. cerevisiae deletion strains, locus YLR027C, strain aat2, hits give low values 0.991 | S. cerevisiae deletion strains, locus YLR039C, strain RIC1, hits give low values 0.993 | S. cerevisiae deletion strains, locus YLR058C, strain SHM2, hits give low values 0.997 | S. cerevisiae deletion strains, locus YLR102C, strain apc9, hits give low values 0.974 | S. cerevisiae deletion strains, locus YLR113W, strain HOG1, hits give low values 1.02 | S. cerevisiae deletion strains, locus YLR221C, strain rsa3, hits give low values 1.01 | S. cerevisiae deletion strains, locus YLR258W, strain gsy2, hits give low values 0.987 | S. cerevisiae deletion strains, locus YLR262C, strain YPT6 (second series), hits give low values 0.987 | S. cerevisiae deletion strains, locus YLR262C, strain YPT6, hits give low values 0.968 | S. cerevisiae deletion strains, locus YLR268W, strain sec22, hits give low values 0.972 | S. cerevisiae deletion strains, locus YLR320W, strain mms22, hits give low values 0.971 | S. cerevisiae deletion strains, locus YLR330W, strain CHS5, hits give low values 0.985 | S. cerevisiae deletion strains, locus YLR342W, strain FKS1 (second series), hits give low values 1.01 | S. cerevisiae deletion strains, locus YLR342W, strain FKS1, hits give low values 1 | S. cerevisiae deletion strains, locus YLR357W, strain rsc2, hits give low values 0.933 | S. cerevisiae deletion strains, locus YLR370C, strain arc18, hits give low values 0.979 | S. cerevisiae deletion strains, locus YLR371W, strain rom2, hits give low values 0.978 | S. cerevisiae deletion strains, locus YLR384C, strain iki3, hits give low values 0.963 | S. cerevisiae deletion strains, locus YLR418C, strain cdc73, hits give low values 0.971 | S. cerevisiae deletion strains, locus YML016C, strain PPZ1, hits give low values 0.996 | S. cerevisiae deletion strains, locus YML032C, strain rad52, hits give low values 0.996 | S. cerevisiae deletion strains, locus YML120C, strain ndi1, hits give low values 0.994 | S. cerevisiae deletion strains, locus YML124C, strain tub3, hits give low values 0.971 | S. cerevisiae deletion strains, locus YMR058W, strain fet3, hits give low values 0.995 | S. cerevisiae deletion strains, locus YMR078C, strain ctf18, hits give low values 0.959 | S. cerevisiae deletion strains, locus YMR125W, strain sto1, hits give low values 0.991 | S. cerevisiae deletion strains, locus YMR129W, hits give low values 0.981 | S. cerevisiae deletion strains, locus YMR205C, strain PFK2, hits give low values 0.985 | S. cerevisiae deletion strains, locus YMR223W, strain ubp8, hits give low values 0.976 | S. cerevisiae deletion strains, locus YMR231W, strain pep5, hits give low values 0.985 | S. cerevisiae deletion strains, locus YMR307W, strain GAS1, hits give low values 0.995 | S. cerevisiae deletion strains, locus YNL067W, strain RPL9B, hits give low values 1.04 | S. cerevisiae deletion strains, locus YNL071W, strain lat1, hits give low values 0.997 | S. cerevisiae deletion strains, locus YNL175C, strain NOP13, hits give low values 1.02 | S. cerevisiae deletion strains, locus YNL183C, strain NPR1, hits give low values 0.955 | S. cerevisiae deletion strains, locus YNL197C, strain WHI3, hits give low values 0.992 | S. cerevisiae deletion strains, locus YNL209W, strain ssb2, hits give low values 0.999 | S. cerevisiae deletion strains, locus YNL224C, strain SQS1, hits give low values 0.997 | S. cerevisiae deletion strains, locus YNL233W, strain BNI4, hits give low values 1.05 | S. cerevisiae deletion strains, locus YNL248C, strain rpa49, hits give low values 0.968 | S. cerevisiae deletion strains, locus YNL250W, strain rad50, hits give low values 0.927 | S. cerevisiae deletion strains, locus YNL271C, strain bni1, hits give low values 0.956 | S. cerevisiae deletion strains, locus YNL298W, strain CLA4, hits give low values 0.973 | S. cerevisiae deletion strains, locus YNL307C, strain MCK1, hits give low values 0.978 | S. cerevisiae deletion strains, locus YNL322C, strain KRE1 (second series), hits give low values 0.953 | S. cerevisiae deletion strains, locus YNL322C, strain KRE1, hits give low values 0.994 and 1.03 | S. cerevisiae deletion strains, locus YNR049C, strain mso1, hits give low values 0.995 | S. cerevisiae deletion strains, locus YNR052C, strain pop2, hits give low values 0.958 | S. cerevisiae deletion strains, locus YOL006C, strain TOP1, hits give low values 1.06 | S. cerevisiae deletion strains, locus YOL012C, strain htz1 1.22 | S. cerevisiae deletion strains, locus YOL147C, strain pex11, hits give low values 0.977 | S. cerevisiae deletion strains, locus YOR001W, strain rrp6, hits give low values 1 | S. cerevisiae deletion strains, locus YOR061W, strain CKA2, hits give low values 1 | S. cerevisiae deletion strains, locus YOR069W, strain VPS5, hits give low values 0.987 | S. cerevisiae deletion strains, locus YOR070C, strain gyp1, hits give low values 0.985 | S. cerevisiae deletion strains, locus YOR080W, strain dia2, hits give low values 0.996 | S. cerevisiae deletion strains, locus YOR083W, strain WHI5 (second series), hits give low values 1.02 | S. cerevisiae deletion strains, locus YOR083W, strain WHI5, hits give low values 0.918 | S. cerevisiae deletion strains, locus YOR106W, strain vam3, hits give low values 0.963 | S. cerevisiae deletion strains, locus YOR136W, strain idh2, hits give low values 0.988 | S. cerevisiae deletion strains, locus YOR144C, strain elg1, hits give low values 0.98 | S. cerevisiae deletion strains, locus YOR184W, strain ser1, hits give low values 0.977 | S. cerevisiae deletion strains, locus YOR231W, strain MKK1, hits give low values 1.04 | S. cerevisiae deletion strains, locus YOR265W, strain rbl2, hits give low values 0.999 | S. cerevisiae deletion strains, locus YOR270C, strain vph1, hits give low values 1 | S. cerevisiae deletion strains, locus YOR290C, strain snf2, hits give low values 0.985 | S. cerevisiae deletion strains, locus YOR316C, strain cot1, hits give low values 0.968 | S. cerevisiae deletion strains, locus YPL051W, strain arl3, hits give low values 0.966 | S. cerevisiae deletion strains, locus YPL055C, strain LGE1, hits give low values 1.1 | S. cerevisiae deletion strains, locus YPL078C, strain atp4, hits give low values 0.972 | S. cerevisiae deletion strains, locus YPL106C, strain sse1, hits give low values 0.962 | S. cerevisiae deletion strains, locus YPL240C, strain hsp82, hits give low values 0.994 | S. cerevisiae deletion strains, locus YPL241C, strain CIN2, hits give low values 0.993 | S. cerevisiae deletion strains, locus YPL256C, strain CLN2, hits give low values 1.02 | S. cerevisiae deletion strains, locus YPR119W, strain clb2, hits give low values 0.963 | S. cerevisiae deletion strains, locus YPR141C, strain kar3, hits give low values 0.973 | S. cerevisiae deletion strains, locus YPR163C, strain tif3, hits give low values 0.979 | S. cerevisiae deletion strains, locus YPR167C, strain met16, hits give low values 0.977 | S. cerevisiae deletion strains, strain wtn01, hits give low values 0.971 | S. cerevisiae strains, strain wild type, hits give low values 1
